Laboratory results as given in the supplement of paper PMC9135407.
Counter-ions that a name gives are not always drawn.

Tested on: primary human hepatic stellate cells (donor 1)
Experiment: ACTA2 mRNA fold change vs DMSO (normalised to PSMB2); higher = more ACTA2 expression
Settings: 48 h
Method: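 Secondary qRT-PCR screen in primary human HSCs (donor 1), 384-well plates, with compounds dispensed in quadruplicate and incubated for 48 h. Cells-to-CT lysates were used for multiplexed TaqMan qPCR of ACTA2 or COL1A1 with PSMB2 as reference. Fold changes versus DMSO come from a linear model (Ct_gene ~ Ct_PSMB2 + plate + chemical). A hit is defined as COL1A1 and ACTA2 FC <0.5 (FDR <0.05) with PSMB2 between 0.2 and 2.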

SMILES	ACTA2 mRNA fold change
CC(C(=O)OC1CC2CCC(C1)N2C)c1ccc(Br)cc1 (configuration not stated) [PG-9 maleate] (33.3333 µM)	0.404
CN(C(=O)Cc1ccc(Cl)c(Cl)c1)[C@H](CN1CCCC1)c1ccccc1 [ICI-199,441 hydrochloride] (33.3333 µM)	0.0655
CC1=C(O)C(=O)C=C2C1=CC=C1[C@@]2(C)CC[C@@]2(C)[C@@H]3C[C@](C)(C(=O)O)CC[C@]3(C)CC[C@]12C [Celastrol] (3.33333 µM)	0.524
O=[N+]([O-])/C=C/c1ccc2c(c1)OCO2 (3.7 µM)	0.905
CC[C@H]1CN2CCc3cc(OC)c(OC)cc3[C@@H]2C[C@@H]1C[C@H]1NCCc2cc(OC)c(OC)cc21 [Emetine] (12.0333 µM)	0.0996
C[C@H](N)Cn1ccc2cc(F)c(Cl)cc21 [Ro 60-0175 fumarate] (33.3333 µM)	0.532
CC1=C(CC/C(C)=C/CCC2=CC[C@H](C3=CC(=O)O[C@H]3O)O[C@H]2O)C(C)(C)CCC1 [Manoalide] (40 µM)	0.0669
CCCCCCCCCCCCCC(=O)O[C@@H]1[C@@H](C)[C@@]2(O)[C@@H](C=C(CO)C[C@]3(O)C(=O)C(C)=C[C@@H]23)[C@@H]2C(C)(C)[C@]12OC(C)=O [Phorbol 12-myristate 13-acetate] (27.0333 µM)	0.624
CO[C@H]1CC[C@@H](O[C@H]2C[C@H]([C@]3(C)CC[C@]4(C[C@H](O)[C@@H](C)[C@@H]([C@@H](C)/C=C(\C)C(=O)[C@H](C)C[C@H](C)C(=O)O)O4)O3)O[C@]3(O[C@@H]([C@H]4O[C@@](O)(CO)[C@H](C)C[C@@H]4C)C[C@@H]3C)[C@@H]2C)O[C@@H]1C [Nanchangmycin] (11.1 µM)	0.0291
C[C@]12CC[C@H](O)C[C@H]1CC[C@@H]1[C@@H]2CC[C@]2(C)[C@@H](C3=CC(=O)OC3)CC[C@]12O [Digitoxigenin] (33.3333 µM)	0.0171
COc1ccc2c(c[n+](C)c3c4cc5c(cc4ccc23)OCO5)c1OC (6.66667 µM)	0.0494
CN[C@@H]1C[C@H]2O[C@@](C)([C@@H]1OC)n1c3ccccc3c3c4c(c5c6ccccc6n2c5c31)C(=O)NC4 [staurosporine] (35.6667 µM)	0.667
Fc1cc(F)c2c(c1)[C@H]1C=CC[C@H]1C(c1cccnc1)N2 (some centres not stated) [Golgicide A] (33.3333 µM)	0.00835
O=c1[nH]c2ccccc2n1C1CCN(CCCC(c2ccc(F)cc2)c2ccc(F)cc2)CC1 [Pimozide] (33.3333 µM)	0.0136
O=C1C2CCN(CC2)C1(CO)CO (90 µM)	0.152
CN1[C@@H]2CC[C@H]1C[C@@H](OC(c1ccc(F)cc1)c1ccc(F)cc1)C2 [3 α-Bis-(4-fluorophenyl) methoxytropane hydrochloride] (33.3333 µM)	0.094
O=C1/C(=C/c2ccccc2)C[C@@]2(O)[C@H]3Cc4ccc(O)c5c4[C@@]2(CCN3CC2CC2)[C@H]1O5 [BNTX maleate] (33.3333 µM)	0.275
C[C@@H]1O[C@@H](O[C@H]2C[C@@H](O)[C@]3(CO)[C@H]4[C@H](O)C[C@]5(C)[C@@H](C6=CC(=O)OC6)CC[C@]5(O)[C@@H]4CC[C@]3(O)C2)[C@H](O)[C@H](O)[C@H]1O [Ouabain] (33.3333 µM)	0.0189
COc1ccc2[nH]cc(C3=CCNCC3)c2c1 (33.3333 µM)	3.02
CCN(CC)CCO[C@H]1CC[C@@]2(C)C(=CC[C@@H]3[C@@H]2CC[C@]2(C)C(=O)CC[C@@H]32)C1 (33.3333 µM)	0.123
CC1=NCCc2c1[nH]c1cc(O)ccc21 [Harmalol hydrochloride dihydrate] (24.4333 µM)	0.546
CCN1CCN(C(=O)Cc2ccc(Nc3ncc(F)c(Nc4ccc(C(=O)Nc5ccccc5Cl)cc4)n3)cc2)CC1 [Aurora A Inhibitor I] (33.3333 µM)	0.131
